Screening results: PubChem BioAssay, several laboratories
KKLEB tox: reduces viability of KKLEB cystic fibrosis airway cells; KKLEB CF airway cells viability, ATPlite luminescence, overnight; hits give low values; cells stimulated with P. aeruginosa culture filtrate; activity change (cytotoxicity), % at 5 µM; 0.36% of 360,000 active; AID 602141;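 active = corrected activity change at or below -50% at 5 µM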
PAX8 reporter: PAX8 transcriptional activity inhibition | inhibition, % at 12.6 µM | 1.2% of 360,000 active | AID 652154 | RMG-I TPO-luciferase reporter, SteadyGlo, 24 h;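 active = mean replicate inhibition at least 60% with every replicate also reaching 60%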;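 note: luciferase light reporting Pax8 driven TPO promoter activity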
HIF-2a inh: HIF-2a inhibition | 786-0 RCC cells HIF-2a reporter, luciferase luminescence, overnight | inhibition, % at 18.8 µM | 0.72% of 360,000 active;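 active = inhibition of the luminescence signal of 40% or more relative to plate controls, in a single-dose primary screen at 18.75 µM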
CF NFkB inh: blocks PAF-induced NF-kB reporter in cystic fibrosis cells | KKLEB NF-kB-GFP reporter, GFP fluorescence overnight | inhibition, % at 5 µM | 0.86% of 360,000 active | AID 588850;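 active = at least 50% inhibition at 5 µM, scaled per plate between neutral and stimulator controls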;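 note: PAF is a Pseudomonas aeruginosa culture filtrate used as stimulus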
EWS-Fli block: EWS/Fli transcriptional activity inhibition | 0.67% of 350,000 active | A673 NR0B1-luciferase reporter, viability-normalised | inhibition, % at 12.6 µM | AID 651661;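 active = mean inhibition of at least 50% after viability correction, with every replicate also passing that limit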;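 note: firefly luciferase signal divided by Alamar Blue viability fluorescence both relative to DMSO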
Mdm2 MdmX conf: confirmation of inhibitors of human Mdm2/MdmX interaction, set 2 | 99% of 740 active | SaOS-2 split-luciferase Mdm2/MdmX complementation, luminescence | AID 504601 | inhibition, % at 8 µM | shares compounds with HIF-2a inh;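 active = mean inhibition of the luminescence signal across two replicates at or above 26 percent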
Target sequence (O15151 whole entry, looked up): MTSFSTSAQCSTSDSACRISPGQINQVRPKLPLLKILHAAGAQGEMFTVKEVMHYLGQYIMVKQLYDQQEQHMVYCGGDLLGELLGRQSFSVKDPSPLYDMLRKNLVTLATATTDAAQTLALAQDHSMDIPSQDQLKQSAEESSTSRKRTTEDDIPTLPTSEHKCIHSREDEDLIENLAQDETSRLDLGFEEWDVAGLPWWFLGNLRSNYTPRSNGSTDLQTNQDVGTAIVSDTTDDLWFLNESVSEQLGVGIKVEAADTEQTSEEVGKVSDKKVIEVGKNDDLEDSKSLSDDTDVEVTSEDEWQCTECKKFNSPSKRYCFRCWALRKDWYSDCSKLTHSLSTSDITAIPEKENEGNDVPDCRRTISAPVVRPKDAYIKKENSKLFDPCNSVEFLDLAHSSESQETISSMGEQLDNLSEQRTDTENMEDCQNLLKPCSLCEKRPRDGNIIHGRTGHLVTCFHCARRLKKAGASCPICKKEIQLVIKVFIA
Target sequence (Q00987 whole entry, looked up): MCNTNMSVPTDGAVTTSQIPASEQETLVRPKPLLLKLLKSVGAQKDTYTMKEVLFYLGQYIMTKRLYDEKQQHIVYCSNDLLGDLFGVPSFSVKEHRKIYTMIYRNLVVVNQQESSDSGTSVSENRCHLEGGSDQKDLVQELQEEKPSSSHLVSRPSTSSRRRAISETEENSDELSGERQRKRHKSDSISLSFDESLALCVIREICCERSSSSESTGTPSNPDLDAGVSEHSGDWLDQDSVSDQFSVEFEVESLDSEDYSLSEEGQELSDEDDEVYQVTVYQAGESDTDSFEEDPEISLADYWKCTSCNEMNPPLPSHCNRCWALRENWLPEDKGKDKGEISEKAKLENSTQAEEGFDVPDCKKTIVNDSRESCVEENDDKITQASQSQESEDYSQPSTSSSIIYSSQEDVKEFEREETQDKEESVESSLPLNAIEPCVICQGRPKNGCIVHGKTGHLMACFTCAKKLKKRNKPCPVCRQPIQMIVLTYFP
HIF-2a inh conf: HIF-2a inhibition, single concentration confirmation; shares compounds with HIF-2a inh; 786-0 RCC cells, HIF-2a luciferase reporter luminescence, overnight; inhibition, % at 18.8 µM; 56% of 1,800 active; AID 651580;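 active = mean inhibition across four replicates of at least 40 percent at the single tested concentration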
HIF-1a cs: HIF-1a inhibition counter-screen for HIF-2a hits; shares compounds with HIF-2a inh; MiaPaCa-2 HIF-1a luciferase reporter, desferoxamine, overnight; inhibition, % at 18.8 µM; 72% of 1,800 active;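 active = mean inhibition of the reporter signal across four replicates at the single tested dose of 50% or more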
Numbers stand for hits; i = inactive; nt = not tested or not shown. Compounds with a hit are over-represented: about 2.1% of the library has one in this group of screens.

SMILES	KKLEB tox	PAX8 reporter	HIF-2a inh	CF NFkB inh	EWS-Fli block	HIF-2a inh conf	HIF-1a cs	others
COc1ccc2cc(CNCCOCCOCCNCc3ccc4cc(OC)ccc4c3)ccc2c1	i	117	88	i	56	i	i
CCNC(=O)C[C@H]1C=C[C@@H](NC(=O)C2CCC2)[C@@H](CO)O1	nt	nt	nt	nt	i	nt	nt
CC(=O)Nc1ccc(Sc2ccc([N+](=O)[O-])o2)cc1	-50	114	91	90	61	94	103
O=C(NNC(=O)C1CCN(S(=O)(=O)c2cccc(C(F)(F)F)c2)CC1)C1CC1	i	i	i	i	i	nt	nt
CC(C)C(=O)N1CCN(c2ccc(NC(=O)c3ccc4c(c3)OCCO4)cc2)CC1	i	i	42	i	i	i	i
CCCNC(=O)C[C@@H]1C[C@H]2c3cc(NC(=O)Nc4ccccc4)ccc3O[C@H]2[C@H](CO)O1	nt	i	nt	nt	i	nt	nt
CCOC(=O)/C(=C/c1ccc(OC(F)F)cc1)C1=Nn2c(nnc2-c2ccc(Cl)cc2)SC1	-104	i	88	92	i	43	105
Cc1ccc(Nc2nc(N)c3ccccc3n2)cc1Cl	i	i	i	i	i	nt	nt
COc1cccc(-c2ccc([C@H]3[C@@H](CO)N4C(=O)CN(C(=O)C5CCOCC5)C[C@@H]34)cc2)c1	nt	i	nt	nt	i	nt	nt
N#Cc1ccccc1NC(=O)COC(=O)/C=C/c1cn(-c2ccccc2)nc1-c1ccc(Cl)cc1	i	i	i	i	i	nt	nt
O=C(NCc1ccccc1)c1c(Cl)nc(Cl)c(Cl)c1Cl	i	i	i	i	i	nt	nt	Mdm2 MdmX conf=103
O=C(c1cccnc1)N1CC2(C1)[C@@H](c1ccccc1)[C@@H](CO)N2C(=O)C1CCC1	nt	i	nt	nt	i	nt	nt
CC#CC[N+](C)(C)CCCCCCCCCCCC	i	83	52	i	i	i	72
O=C1/C(=C/c2ccccn2)COc2ccccc21	i	i	i	i	i	nt	nt
CCCC#Cc1ccc([C@@H]2[C@@H](CO)N(C(=O)C3CCCCC3)[C@H]2C#N)cc1	nt	i	nt	nt	i	nt	nt
CC12C=CC(=O)C=C1CCC1C3CCC(O)(C(=O)CO)C3(C)CC3OC312 (stereo not given)	i	i	i	i	i	nt	nt
CO[C@H]1CN(C)C(=O)c2cc(NC(=O)Nc3ccccc3F)ccc2OC[C@@H](C)NC[C@@H]1C	nt	nt	nt	nt	i	nt	nt
O=C(O)CCn1cc(/C=C/C(=O)c2ccc(Cl)cc2)c(-c2ccc(Br)cc2)n1	i	i	54	i	i	i	i
CC(=O)N(C)C[C@H]1Oc2ncc(-c3ccc(C(=O)N(C)C)cc3)cc2C(=O)N([C@H](C)CO)C[C@@H]1C	nt	i	nt	nt	i	nt	nt
Nc1ccc(C(=O)N2CCCC2)cc1	i	nt	i	i	nt	nt	nt
O=C(OCC(=O)N1CCCCCC1)c1ccc[nH]c1=O	i	i	i	i	i	nt	nt
COc1cc(/C=C/C(=O)c2ccc3c(c2)OCO3)cc(OC)c1OC	i	nt	44	i	nt	i	103
C[C@H](CO)N1C[C@H](C)[C@@H](CN(C)C(=O)Nc2cccc3ccccc23)Oc2c(NC(=O)c3nc4ccccc4s3)cccc2C1=O	nt	nt	nt	nt	i	nt	nt
COc1ccc2[nH]c3c(=O)n(/N=C/[C@H]4C(C)C=C(C)CC4C)c(=O)[nH]c3c2c1 (stereo not given in full)	i	i	58	i	i	i	100
COCCn1c(C)cc(C(=O)COc2ccc(C)nc2[N+](=O)[O-])c1C	i	i	75	i	i	77	85
CN(C)C(=O)[C@]1(CCS(=O)(=O)c2ccccc2)N=C(c2ccc(OCCCO)cc2)O[C@@H]1c1ccccc1	nt	i	nt	nt	i	nt	nt
O=C(O)c1ccccc1-c1ccccc1C(=O)NCCCO	i	nt	48	i	nt	i	i
COc1cc2c3nnc(-c4ccc(F)cc4)c-3cn(Cc3cccc(F)c3)c2cc1OC	i	nt	i	i	nt	nt	nt	Mdm2 MdmX conf=103
COc1ccc(S(=O)(=O)N(C)C[C@H]2Oc3ccc(NS(=O)(=O)c4cn(C)cn4)cc3C(=O)N([C@H](C)CO)C[C@H]2C)cc1	nt	nt	nt	nt	i	nt	nt
